# Experimental data published in the OligoGym collection.
# Target: C13orf33
# Assay: pooled miR-30 sensor sort-seq; sequence = guide strand
# Conditions: shRNA
# Also: reference of the scale not given here.
row,Sequence,sensor-assay potency score (higher = more potent)
1,TATCTGTCTTCTTATCTTGGGG,-0.395
2,TTAATAAAGAACAACATTGGTT,-0.331
3,TTACACTGAACTTTCGGTCAGA,0.151
4,TAACTTTCTCCAATCACTGAGG,-0.682
5,TAATAAAGAACAACATTGGTTT,-0.342
6,TAACTTAATCGTCTCCTTCTTT,-0.331
7,TAATCGTCTCCTTCTTTTCTGG,-0.326

# Target: C14orf105
# Assay: as above
# Conditions: shRNA
row,Sequence,sensor-assay potency score (higher = more potent)
1,TTGCTTTGTGCATTGTCCTGGC,0.239
2,TTTCTTTTCTAGTACCTGCTTT,-0.0807
3,TTGAATGCAAAGTCCACACGGC,0.351
4,TTCCTGAAGTAATTACTCGTGG,-0.0565
5,TTTGCTTATTAATTCTTGCCTC,0.114
6,TTCCATACCAGTTTTCTTGTAA,0.252
7,TTTGCTTTGTGCATTGTCCTGG,0.729
8,TTAATAATACTTGTTTCTCTGT,-0.864
9,TTTTCTTTAACTCCATTTGGGC,-0.637
10,TTGCTTATTAATTCTTGCCTCT,-0.134
11,TTTCTAGTACCTGCTTTGCTTT,-0.906
12,TTCTTTTCTAGTACCTGCTTTG,-0.834

# Target: C14orf109
# Assay: as above
# Conditions: shRNA
row,Sequence,sensor-assay potency score (higher = more potent)
1,ATAGGAACAAAAACATCTGTAA,-0.255
2,ATAACTGCCAAGCATATAGGGA,-0.701
3,TTGCAAATAACTGCCAAGCATA,-1.38
4,TACAATCCCACTCCAATCCATC,-0.538
5,TTCATCATTCTCCATGCTCTGT,-0.667
6,ATGCTCTGTGCAATGGTCCCGA,-0.872
7,AAACATAGTAAAATGCTGCTGC,0.701
8,AAAAATAACTGTCCACACCCAA,-0.714
9,TTCAAGGAGTGTGTCCATGTGG,-0.159
10,AAAATAACTGTCCACACCCAAA,-1.6
11,TTAAAGAGTCACTCAGCTCTGA,0.487
12,TAACTGCCAAGCATATAGGGAT,-0.363

# Target: C14orf149
# Assay: as above
# Conditions: shRNA
row,Sequence,sensor-assay potency score (higher = more potent)
1,TTAAAATCACCACATTTCGCTT,-0.838
2,TCTTCTATTATAAAGCTTGCTG,-0.472
3,TTATAAAGCTTGCTGTACCCGT,0.0873
4,TTCCCTGTGAATACTGAGCCAG,-0.697
5,TAAACTGAGCTTTCACTGCCTC,-0.0059
6,ATGTCCAGGAACATCCACCATG,-1.62
7,TCATCTTCTATTATAAAGCTTG,-0.499
8,TCTATTATAAAGCTTGCTGTAC,-0.349
9,TTCTATTATAAAGCTTGCTGTA,-1.15
